Here are results for 21 compounds from PubChem BioAssay (Tox21).

Several values for one entry are separate records, joined by “and”; a condition that tells them apart may be missing. Equal entries are not always repeated. Values without a mark were called inactive. Records with an inconclusive call do not appear. Activity calls are given as the source filed them. Unless noted, calls come from the whole dose curve.

Experiment [1] can be described thus: qHTS assay to identify small molecule phospholipidosis (PLD) inducers (AID 1259344; active = well fitted curve in the direction sought with a large enough effect; an effect the other way counts as inactive or inconclusive; note: potency is the fitted concentration of half-maximal effect). Summed up: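 Accumulated phospholipid, stained red by LipidTOX during 24 h compound treatment of HepG2 cells at 37 C, is quantified from images as pit number and intensity, normalised per cell using Hoechst-stained nuclei.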
Experiment [2] in a line: qHTS assay to identify small molecule agonists of the AP-1 signaling pathway (AID 1159526). Note: % is set by controls: 0 for no effect and ±100 for the full control effect. For orientation: In qHTS, concentration-response curves come from the screen itself.
Experiment [3] is described as follows: qHTS assay to identify small molecule agonists of the estrogen related receptor (ERR) signaling pathway from Tox21 library (AID 1224849). Note: % is set by controls: 0 for no effect and ±100 for the full control effect; nearly all actives have a fitted effect of over 15% in size. The following applies: ERR reporter cell line, ONE-Glo luciferase, 18 h; at 92.4 µM (top of the series) unless noted. Summed up: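 Quantitative HTS in agonist format: NTP ERR cell line, compounds transferred in DMSO after 6 h plating, 18 h incubation at 37 C, ONE-Glo luminescence endpoint.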

For experiment [4], the target named is Androgen receptor (Homo sapiens) (UniProt P10275). Briefly: qHTS assay to identify small molecule antagonists of the androgen receptor (AR) signaling pathway (AID 743035; active = well fitted inhibition curve with a large enough effect in the signal ratio in the repeat runs, not every such curve was filed as active; the % refers to the signal ratio; note: potency is the fitted concentration of half-maximal effect). The procedure, abridged:
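Quantitative HTS of the Tox21 10K library used HEK293 AR-UAS-bla cells stimulated with R1881 alongside compound for 16 h at 37C, followed by beta-lactamase FRET detection (LiveBLAzer B/G, 2 h, RT).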

For experiment [5], the target named is Estrogen receptor (Homo sapiens) (UniProt P03372). Briefly: qHTS assay to identify small molecule antagonists of the estrogen receptor alpha (ER-alpha) signaling pathway (AID 743069; active = well fitted curve in the direction sought with a large enough effect in the signal ratio in the repeat runs, not every such curve was filed as active; the % refers to the signal ratio; note: potency is the fitted concentration of half-maximal effect). Summed up: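 Fluorescence intensity from a beta-lactamase FRET substrate served as the read-out. Cells: HEK293 with stably integrated ER-alpha-UAS-bla reporter. Agonist 17beta-estradiol was co-added with compounds; incubation 18 hr at 37C, substrate 2 hr at room temperature.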
Sequence of Estrogen receptor (Homo sapiens) (P03372 whole entry, looked up): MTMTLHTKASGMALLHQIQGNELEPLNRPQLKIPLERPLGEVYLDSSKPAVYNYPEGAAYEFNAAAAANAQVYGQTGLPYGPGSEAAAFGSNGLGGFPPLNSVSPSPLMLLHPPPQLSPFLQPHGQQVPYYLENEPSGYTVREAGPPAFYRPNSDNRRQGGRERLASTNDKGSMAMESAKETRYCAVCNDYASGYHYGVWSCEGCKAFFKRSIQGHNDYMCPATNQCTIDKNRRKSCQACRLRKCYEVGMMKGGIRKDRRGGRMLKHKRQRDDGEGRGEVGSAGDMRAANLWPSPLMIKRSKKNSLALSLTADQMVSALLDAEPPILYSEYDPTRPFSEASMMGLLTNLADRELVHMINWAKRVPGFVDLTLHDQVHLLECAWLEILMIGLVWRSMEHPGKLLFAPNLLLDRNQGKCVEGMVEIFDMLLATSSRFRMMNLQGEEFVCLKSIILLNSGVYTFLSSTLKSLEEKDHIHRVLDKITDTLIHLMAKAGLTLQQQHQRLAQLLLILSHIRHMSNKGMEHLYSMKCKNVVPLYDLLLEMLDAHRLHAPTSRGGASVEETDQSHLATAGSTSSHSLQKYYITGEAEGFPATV

The nature of experiment [6]: qHTS assay for small molecule agonists of the antioxidant response element (ARE) signaling pathway (AID 743202; active = well fitted activation curve with a large enough effect in the signal ratio in the repeat runs, not every such curve was filed as active; the % refers to the signal ratio; note: potency is the fitted concentration of half-maximal effect). The procedure, abridged: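 Beta-lactamase reporter activity, read as fluorescence intensity, reflects ARE/Nrf2 pathway induction in HepG2 cells after 16 h compound exposure at 37 C; substrate loading was 2 h at room temperature.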
Experiment [7] concerns the target Vitamin D3 receptor (Homo sapiens) (UniProt P11473). In words: qHTS assay to identify small molecule antagonists of the vitamin D receptor (VDR) signaling pathway (AID 743223; active = well fitted inhibition curve with a large enough effect in the signal ratio in the repeat runs, not every such curve was filed as active; the % refers to the signal ratio; note: % is set by controls: 0 for no effect and ±100 for the full control effect). Summed up: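 Quantitative HTS in VDR-bla reporter cells stimulated with 1alpha,25-dihydroxyvitamin D3, 3 nM final. Compound exposure 16 h, 37C, 5% CO2. Read-out: beta-lactamase FRET substrate fluorescence, 2 h RT.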

Experiment [8] has as its target Androgen receptor (Homo sapiens) (UniProt P10275). In words: qHTS assay to identify small molecule antagonists of the androgen receptor (AR) signaling pathway using the MDA cell line (AID 743042; active = well fitted curve in the direction sought with a large enough effect in the repeat runs; an effect the other way counts as inactive or inconclusive; note: potency is the fitted concentration of half-maximal effect; nearly all actives have a fitted effect of over 55% in size). Summed up:
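Antagonist mode: compounds plus R1881 agonist added to MDA-kb2 AR-luc cells, incubated 16 h at 37C. Luciferase reporter luminescence quantified, with multiplexed CellTiter-Fluor readout for cell viability.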

The target of experiment [9] is Estrogen receptor (Homo sapiens) (UniProt P03372). In words: qHTS assay to identify small molecule agonists of the estrogen receptor alpha (ER-alpha) signaling pathway using the BG1 cell line (AID 743079; active = well fitted curve in the direction sought with a large enough effect in the repeat runs; an effect the other way counts as inactive or inconclusive; note: nearly all actives have a fitted effect of over 20% in size; note: potency is the fitted concentration of half-maximal effect; for activation: % is set by controls: 0 for no effect and ±100 for the full control effect).
For experiment [10], the target named is Nuclear receptor subfamily 1 group I member 2 (Rattus norvegicus) (UniProt Q9R1A7). In words: Rat pregnane X receptor (rPXR) activation by small molecules, qHTS assay (AID 1346983; active = well fitted curve in the direction sought with a large enough effect in the repeat runs; an effect the other way counts as inactive or inconclusive; note: % is set by controls: 0 for no effect and ±100 for the full control effect; nearly all actives have a fitted effect of over 20% in size). The following applies: rPXR luciferase reporter cells, One-Glo luminescence, 24 h; max activation: hits give high values. Summed up:
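Luminescent readout (One-Glo luciferase, 30 min room temperature) followed 24 hr compound treatment at 37 C of rPXR cells plated 2,000 per well and preincubated 5hr; qHTS format with compounds delivered in DMSO.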

The target in experiment [11] is Nuclear receptor subfamily 1 group I member 2 (Homo sapiens) (UniProt O75469). In words: CYP3A4 induction through human pregnane X receptor (PXR) by small molecules, qHTS assay (AID 1346984; active = well fitted curve in the direction sought with a large enough effect in the repeat runs; an effect the other way counts as inactive or inconclusive; note: % is set by controls: 0 for no effect and ±100 for the full control effect; nearly all actives have a fitted effect of over 40% in size). Summed up:
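Induction measured in HepG2-based DPX-2 cells co-expressing human PXR and a CYP3A4 promoter-driven luciferase. After a 24-hour compound exposure, cells received CYP3A4 luciferin substrate at 3uM final for 3 hours, and light output was then recorded.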

Experiment [12] concerns the target Peroxisome proliferator-activated receptor gamma (Homo sapiens) (UniProt P37231). Briefly: qHTS assay to identify small molecule antagonists of the peroxisome proliferator-activated receptor gamma (PPARg) signaling pathway (AID 743191). Note: nearly all actives have a fitted effect of over 30% in size. Note: potency is the fitted concentration of half-maximal effect. Summed up:
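Beta-lactamase reporter under UAS control in HEK293H PPARg-bla cells; compound treatment 17 h at 37C. Read-out: fluorescence intensity after 1 h room-temperature incubation with LiveBLAzer B/G FRET substrate.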

The target in experiment [13] is Androgen receptor (Homo sapiens) (UniProt P10275). In words: qHTS assay to identify small molecule agonists of the androgen receptor (AR) signaling pathway (AID 743036; active = well fitted activation curve with a large enough effect in the signal ratio in the repeat runs, with a control signal flat, not every such curve was filed as active; the % refers to the signal ratio; note: % is set by controls: 0 for no effect and ±100 for the full control effect). The procedure, abridged:
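Screening used 2,000 AR-bla HEK293 cells per well, treated 16 h at 37C with test compounds in DMSO alongside positive and DMSO-only controls; beta-lactamase activity was then read by LiveBLAzer B/G FRET fluorescence after 2 h at room temperature.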

Sequence of Peroxisome proliferator-activated receptor gamma (Homo sapiens) (P37231 whole entry, looked up): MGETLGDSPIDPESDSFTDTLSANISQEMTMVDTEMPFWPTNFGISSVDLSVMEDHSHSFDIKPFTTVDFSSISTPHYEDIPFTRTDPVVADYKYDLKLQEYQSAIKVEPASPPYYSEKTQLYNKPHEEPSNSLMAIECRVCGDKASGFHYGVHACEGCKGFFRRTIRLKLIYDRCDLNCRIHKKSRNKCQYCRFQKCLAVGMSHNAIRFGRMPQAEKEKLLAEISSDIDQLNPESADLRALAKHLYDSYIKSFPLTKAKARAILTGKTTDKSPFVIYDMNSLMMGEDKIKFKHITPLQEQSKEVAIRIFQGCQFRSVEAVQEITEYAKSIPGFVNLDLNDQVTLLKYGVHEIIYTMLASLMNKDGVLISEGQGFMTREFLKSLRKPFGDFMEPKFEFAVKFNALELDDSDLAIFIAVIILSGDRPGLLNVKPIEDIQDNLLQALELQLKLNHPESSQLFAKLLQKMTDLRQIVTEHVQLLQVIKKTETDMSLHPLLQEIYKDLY
Sequence of Vitamin D3 receptor (Homo sapiens) (P11473 whole entry, looked up): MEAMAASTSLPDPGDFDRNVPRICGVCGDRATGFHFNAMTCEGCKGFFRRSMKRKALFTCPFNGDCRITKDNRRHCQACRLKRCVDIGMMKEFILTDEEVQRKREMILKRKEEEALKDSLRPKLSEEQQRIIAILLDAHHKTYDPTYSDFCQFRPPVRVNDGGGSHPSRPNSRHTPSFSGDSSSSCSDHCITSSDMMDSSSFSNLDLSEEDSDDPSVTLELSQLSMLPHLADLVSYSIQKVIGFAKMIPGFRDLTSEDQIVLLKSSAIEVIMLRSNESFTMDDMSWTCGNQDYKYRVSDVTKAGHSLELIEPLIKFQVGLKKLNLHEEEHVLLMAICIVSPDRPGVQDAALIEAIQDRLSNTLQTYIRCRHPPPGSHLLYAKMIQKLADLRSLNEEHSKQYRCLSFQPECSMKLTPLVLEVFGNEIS
Sequence of Androgen receptor (Homo sapiens) (P10275 whole entry, looked up): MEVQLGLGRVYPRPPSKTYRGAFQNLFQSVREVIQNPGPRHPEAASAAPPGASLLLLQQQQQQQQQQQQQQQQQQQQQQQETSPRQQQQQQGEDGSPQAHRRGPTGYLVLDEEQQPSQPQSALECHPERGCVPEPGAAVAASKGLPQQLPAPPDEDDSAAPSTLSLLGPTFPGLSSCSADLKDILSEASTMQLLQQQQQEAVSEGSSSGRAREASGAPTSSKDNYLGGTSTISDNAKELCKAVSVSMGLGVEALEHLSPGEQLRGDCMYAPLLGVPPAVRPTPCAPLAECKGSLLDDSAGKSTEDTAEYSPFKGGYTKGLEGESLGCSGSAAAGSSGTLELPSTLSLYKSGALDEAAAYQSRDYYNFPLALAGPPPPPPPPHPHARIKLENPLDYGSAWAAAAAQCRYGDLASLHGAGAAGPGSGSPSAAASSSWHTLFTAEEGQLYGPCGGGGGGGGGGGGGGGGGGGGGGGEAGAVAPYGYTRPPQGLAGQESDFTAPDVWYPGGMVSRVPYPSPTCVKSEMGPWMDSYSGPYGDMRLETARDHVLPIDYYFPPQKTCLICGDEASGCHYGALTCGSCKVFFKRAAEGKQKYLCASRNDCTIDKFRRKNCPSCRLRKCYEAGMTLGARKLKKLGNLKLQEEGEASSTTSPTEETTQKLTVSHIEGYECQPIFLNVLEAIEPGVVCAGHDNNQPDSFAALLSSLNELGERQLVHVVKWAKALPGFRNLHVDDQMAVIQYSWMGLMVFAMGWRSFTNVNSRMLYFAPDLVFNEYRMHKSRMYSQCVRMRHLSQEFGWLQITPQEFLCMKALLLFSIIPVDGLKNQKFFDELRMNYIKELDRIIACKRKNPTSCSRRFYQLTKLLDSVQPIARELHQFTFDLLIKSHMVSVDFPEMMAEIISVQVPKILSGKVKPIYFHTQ
Sequence of Nuclear receptor subfamily 1 group I member 2 (Rattus norvegicus) (Q9R1A7 whole entry, looked up): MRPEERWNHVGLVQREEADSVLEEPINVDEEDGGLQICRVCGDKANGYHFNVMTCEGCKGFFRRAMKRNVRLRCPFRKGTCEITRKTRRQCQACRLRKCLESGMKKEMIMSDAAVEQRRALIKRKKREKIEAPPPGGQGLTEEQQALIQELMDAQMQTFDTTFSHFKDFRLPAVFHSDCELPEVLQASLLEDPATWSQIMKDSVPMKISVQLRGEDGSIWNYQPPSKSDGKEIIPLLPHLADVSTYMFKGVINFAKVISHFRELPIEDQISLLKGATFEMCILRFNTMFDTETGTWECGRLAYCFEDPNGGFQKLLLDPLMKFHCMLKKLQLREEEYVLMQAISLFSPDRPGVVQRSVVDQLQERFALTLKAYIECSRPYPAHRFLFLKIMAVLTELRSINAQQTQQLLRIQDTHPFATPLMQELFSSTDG

As to `Cc1nnc2n1-c1sc(CCc3ccc(CC(C)C)cc3)cc1C(c1ccccc1Cl)=NC2C` (centres undefined), the Potency result in experiment [1] is “inactive”.
Take `CCN(CC)C(=O)Cl`: the compound was classed as inactive in experiment [2]. For the same compound, in experiment [3], the activity change, positive = activation is -1.51%.
As for `Nc1ccc([N+](=O)[O-])cc1`, the Potency in experiment [4] was 43.6 µM (active).
In the case of `O=[N+]([O-])c1c(Cl)c(Cl)cc(Cl)c1Cl`, the Potency entry in experiment [5] and in experiment [1] was “inactive” each time.
Take `Cc1cc(C(C)(C)c2ccc(O)c(C)c2)ccc1O`: the Potency in experiment [6] is 9.23 µM (active). Also, the result in experiment [7] was inactive.
As to `Cc1ccc(N(SC(F)(Cl)Cl)S(=O)(=O)N(C)C)cc1`, the Potency in experiment [8] is 8.63 µM (active).
Turning to `COc1cc(OC)c(OC)cc1C=O`, the Potency result in experiment [9] is “inactive”.
Take `CNC(=O)Oc1cc(C)c(SC)c(C)c1`: the result in experiment [2] was inactive.
In the case of `C[C@]12CC[C@@H](O)C[C@@H]1CC[C@@H]1[C@@H]2CC[C@]2(C)C(=O)CC[C@@H]12`, the call in experiment [2] was inactive.
Regarding `O=C1C(I)=CC(=C(c2cc(I)c(O)c(I)c2)c2ccccc2C(=O)O)C=C1I`, the Potency entry in [9], in experiment [1] and in experiment [11] was “inactive” throughout. For the same compound, in experiment [2], the result was inactive. Besides, the max activation in [10] was -1.41%.
As for `O=C(Nc1ccccc1-c1ccc(Cl)cc1)c1cccnc1Cl`, the Potency entry in [5], in [9] and in experiment [1] was “inactive” each time. The Potency in experiment [12] is 51.9 µM (active).
On to `CC1COC(Cn2cncn2)(c2ccc(Oc3ccc(Cl)cc3)cc2Cl)O1` (centres undefined), for which, in [6], the Potency was 1.93 µM (active). The compound was called inactive in experiment [2]. For the same compound, in [3], the activity change, positive = activation was -64.8%.
As to `COc1ccc(C(c2ccc(OC)cc2)C(Cl)(Cl)Cl)cc1`, the Potency in experiment [9] is 4.97 µM (active); in [1], 31.6 µM (active).
As for `CN1CSC(=S)N(C)C1`, the Potency entry in experiment [9] and in experiment [12] was “inactive” each time. For the same compound, in experiment [7], the call was inactive.
With `ClC1=C(Cl)[C@]2(Cl)[C@@H]3[C@@H](Cl)[C@H]4O[C@H]4[C@@H]3C1(Cl)C2(Cl)Cl`, the call in [7] was inactive.
In the case of `CCOC(=O)C(O)(c1ccc(Cl)cc1)c1ccc(Cl)cc1`, the Potency in experiment [4] is 19.5 µM (active); in [8] it was 19.5 µM (active) and 68.6 µM (active); in experiment [5], 55.5 µM [cytotoxic] (active) and 54.9 µM [inhibitor] (active). Also, the Potency result in experiment [13] is “inactive”.
As to `CO/C=C(/C(=O)OC)c1ccccc1Oc1cc(Oc2ccccc2C#N)ncn1`, the Potency in experiment [8] is 6.83 µM (active).
With `Cc1cc(C)c(C(=O)P(=O)(c2ccccc2)c2ccccc2)c(C)c1`, the activity change, positive = activation in experiment [3] was -54.9%.
Regarding `O=C(O)C(c1ccc(Cl)cc1)c1ccc(Cl)cc1`, in [7], the result was inactive.
Turning to `CC(CCl)OP(=O)(OC(C)CCl)OC(C)CCl` (centres undefined), the activity change, positive = activation in experiment [3] was -19.5%.
Turning to `Clc1ccccc1-c1ccccc1Cl`, the Potency result in [6] is “inactive”.
